Source: PubChem BioAssay
DUX4 txn inh: blocks DUX4-driven transcriptional activation | 293T-iDUX4 ZSCAN4-Gaussia luciferase reporter, 24 h; stronger effect = lower value | activity change, negative = inhibition, % (test concentration not listed) | 37,000 tested, 0.8% active;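 active means mean inhibition of at least 10% in the main channel, exceeding the control channel by a set limit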
Of the large screens only hits and unclear results are named; the others gave an inactive call; ! = a repeat was not active. This excerpt belongs to a sample that is enriched for hits.

COc1ccc2c3c(n(C)c2c1)[C@H](CO)N(C)CC31CN(C(=O)NC(C)C)C1	none
C[C@@H]1CN([C@@H](C)CO)C(=O)c2c(c3ccccc3n2C)-c2ccccc2CO[C@@H]1CN(C)S(=O)(=O)c1cccc(C#N)c1	DUX4 txn inh -24
O=C1CNC[C@@H]2[C@H](c3ccc(C#CC4CCCCC4)cc3)[C@@H](CO)N12	none
N#Cc1ccc(-c2ccc(C3[C@@H]4CN(C(=O)Cc5ccccc5)C[C@H]3N4)cc2)cc1 (stereo partly drawn)	DUX4 txn inh -53!
CN1[C@@H]2c3ccc(-c4cncnc4)c(=O)n3C[C@@H]2[C@@H](CO)[C@@H]1C(=O)NC1Cc2ccccc2C1	none
COc1ccc(C#Cc2ccc([C@H]3[C@H](CO)N4CCCCN(S(=O)(=O)c5ccccc5)C[C@@H]34)cc2)cc1	DUX4 txn inh -30
O=C(CCN1CCCCC1)NCC[C@@H]1CC[C@@H](NC(=O)Cc2cccnc2)[C@H](CO)O1	none
O=C([C@H]1[C@H](CO)[C@H]2Cn3c(cccc3=O)[C@@H]1N2CCC(F)(F)F)N1CCCCC1	none
CNC[C@H]1Oc2ccc(NS(=O)(=O)c3c(C)noc3C)cc2CC(=O)N([C@@H](C)CO)C[C@H]1C	none
O=C(NC1CCCC1)N1CC2(C1)[C@@H](c1ccccc1)[C@@H](CO)N2CC1CC1	none
CC(C)CC#Cc1ccc([C@@H]2[C@@H](CO)N3C(=O)CN(C(=O)c4cccc(F)c4)C[C@H]23)cc1	none
CS(=O)(=O)Nc1ccc2c(c1)[C@H]1C[C@@H](CC(=O)NCCN3CCCCC3)O[C@H](CO)[C@H]1O2	none
Cc1ccc(S(=O)(=O)NCC[C@H]2CC[C@H](NC(=O)CCN3CCCCC3)[C@@H](CO)O2)cc1	none
C[C@@H]1CN([C@H](C)CO)C(=O)c2c(c3ccccc3n2C)-c2ccccc2CO[C@H]1CN(C)Cc1ccc(O)cc1	none
CN(C)C(=O)[C@H]1[C@H](CO)[C@H]2Cn3c(ccc(C4=CCCCC4)c3=O)[C@H]2N1Cc1ccc2c(c1)OCO2	none
COc1ccccc1C(=O)Nc1ccc2c(c1)C(=O)N(C)[C@@H]1CC[C@H](CC(=O)NCCc3ccncc3)O[C@@H]1CO2	none
CCCNC(=O)N1CC2(C1)CN(Cc1ccc(F)cc1)[C@H](CO)c1[nH]c3cc(OC)ccc3c12	none
O=C1CNC[C@@H]2[C@@H](c3ccc(C#Cc4cccnc4)cc3)[C@@H](CO)N12	DUX4 txn inh -20
C[C@@H]1CN([C@H](C)CO)C(=O)c2c(c3ccccc3n2C)-c2ccccc2CO[C@H]1CN(C)Cc1cccc(O)c1	none
COCC(=O)N1CC[C@@H]2[C@@H](CO)Nc3ccc(C#Cc4ccc(F)cc4)cc3[C@@H]21	none
COCC(=O)N1[C@@H]2c3ccc(C4=CCCCC4)c(=O)n3C[C@@H]2[C@@H](CO)[C@@H]1C(=O)N1CCCCC1	none
O=C(C[C@H]1C[C@H]2c3cc(NC(=O)Cc4ccncc4)ccc3O[C@H]2[C@@H](CO)O1)NCCc1ccccc1	none
CN1c2ccc(C#Cc3ccccc3F)cc2[C@H]2[C@H](CCN2C(=O)c2cnccn2)[C@H]1CO	DUX4 txn inh -29
C[C@@H]1CCCCO[C@@H](CN(C)S(=O)(=O)c2ccccc2)[C@@H](C)CN([C@H](C)CO)C(=O)c2cc(NS(C)(=O)=O)ccc2O1	none
Cc1ccccc1S(=O)(=O)N(C)C[C@H]1OCc2ccccc2-c2c(n(C)c3ccccc23)C(=O)N([C@H](C)CO)C[C@@H]1C	DUX4 txn inh -35
CCCNC(=O)[C@H]1N[C@H]2c3ccc(-c4cccc(F)c4)c(=O)n3C[C@H]2[C@@H]1CO	none
O=C(c1ccccc1)N1[C@H](CO)[C@H](c2ccccc2)C12CN(Cc1nccs1)C2	none
COc1ccccc1C#Cc1ccc2c(c1)[C@H]1[C@H](CCN1C(=O)CN1CCOCC1)[C@@H](CO)N2	none
CC(=O)N(C)C[C@H]1OCc2ccccc2-c2c(n(C)c3ccccc23)C(=O)N([C@H](C)CO)C[C@@H]1C	none
O=C(CN1CCOCC1)N1CC[C@H]2[C@H](CO)Nc3ccc(-c4ccccc4)cc3[C@H]21	none
CO[C@@H]1CC[C@H]2CCN(C)C(=O)[C@@H](C)CN(C)C(=O)c3cc(C#N)ccc3OC[C@@H]1O2	none
O=C(C[C@H]1CC[C@H](NS(=O)(=O)c2ccc(F)cc2)[C@@H](CO)O1)NC1CCCCC1	none
COc1ccc(C#Cc2ccc3c(c2)[C@@H]2[C@@H](CCN2C(=O)c2ccccc2F)[C@H](CO)N3C)cc1	none
C[C@@H]1CN([C@@H](C)CO)C(=O)c2c(c3ccccc3n2C)-c2ccccc2CO[C@@H]1CN(C)Cc1ccc(C(F)(F)F)cc1	DUX4 txn inh -27
N#Cc1cccc(-c2ccc(C3[C@@H]4CN(C(=O)Cc5ccncc5)C[C@H]3N4)cc2)c1 (stereo partly drawn)	DUX4 txn inh -26!
CCCC#Cc1ccc([C@H]2[C@H]3CN(C(=O)Nc4ccccc4)CC(=O)N3[C@H]2CO)cc1	none
O=C(C[C@@H]1CC[C@@H](NC(=O)CC2CC2)[C@@H](CO)O1)NCc1ccc(-c2ccccc2)cc1	none
COc1ccc2c3c(n(C)c2c1)[C@@H](CO)N(Cc1ccccc1OC)CC31CN(C(=O)C2CC2)C1	none
O=C(C[C@H]1C[C@@H]2c3cc(NC(=O)Nc4ccc(C(F)(F)F)cc4)ccc3O[C@@H]2[C@H](CO)O1)NC1CCCCC1	none
CNC[C@@H]1OCCCC[C@H](C)Oc2ccc(NC(=O)Nc3c(C)noc3C)cc2C(=O)N([C@@H](C)CO)C[C@H]1C	none
CCN1[C@@H]2c3ccc(-c4cccc(F)c4)c(=O)n3C[C@@H]2[C@@H](CO)[C@@H]1C(=O)NCCCN(C)C	none
CCCC(=O)Nc1ccc2c(c1)OC[C@H](C)N(S(=O)(=O)c1cn(C)cn1)C[C@@H](C)[C@@H](OC)CN(C)C2=O	none
C/C=C/c1ccc([C@H]2[C@@H](CN(C)C(=O)CC)N(C(=O)NCCC)[C@H]2CO)cc1	none
Cc1cccc(-c2ccc(C3[C@@H]4CN(C(=O)Cc5ccncc5)C[C@H]3N4)cc2)c1 (stereo partly drawn)	none
O=C(C[C@@H]1C[C@@H]2c3cc(NC(=O)Cc4ccncc4)ccc3O[C@@H]2[C@@H](CO)O1)NCCc1ccccc1	none
COc1ccc(NC(=O)Nc2cccc3c2O[C@@H](CN(C)Cc2ccc(C(=O)O)cc2)[C@@H](C)CN([C@H](C)CO)C3=O)cc1	none
O=C(c1ccncc1)N1CC2(C1)[C@H](c1ccccc1)[C@H](CO)N2CC1CC1	none
O=C(C[C@H]1C[C@H]2c3cc(NC(=O)Cc4ccncc4)ccc3O[C@H]2[C@@H](CO)O1)NCc1cc(F)ccc1F	DUX4 txn inh -21
O=C(Cc1ccccc1)N1CC(=O)N2[C@H](CO)[C@@H](c3ccc(C#CCc4ccccc4)cc3)[C@@H]2C1	DUX4 txn inh -33
COc1cccc(-c2ccc(C3[C@@H]4CN(S(=O)(=O)c5ccccc5)C[C@H]3N4)cc2)c1 (stereo partly drawn)	DUX4 txn inh -20
CN(C)C(=O)c1cccc(-c2ccc(C3[C@@H]4CN(C(=O)Cc5ccccc5)C[C@H]3N4)cc2)c1 (stereo partly drawn)	none
CN1c2ccc(-c3ccccc3F)cc2[C@@H]2[C@@H](CCN2C(=O)c2ccccn2)[C@H]1CO	none
O=C(C[C@H]1CC[C@H]2[C@@H](COC[C@@H](O)CN2S(=O)(=O)c2cccc(F)c2)O1)NCCCN1CCOCC1	none
O=C(C[C@H]1C=C[C@H](NC(=O)Cc2ccccn2)[C@@H](CO)O1)NCCc1ccncc1	none
CC=Cc1ccc2n(c1=O)C[C@@H]1[C@@H](CO)[C@H](C(=O)NC3Cc4ccccc4C3)N(CC3CCCC3)[C@H]21 (mixture of isomers)	none
CC(C)NC(=O)N1CC[C@H]2[C@@H]1c1cc(C#Cc3cccnc3)ccc1N(C)[C@H]2CO	none
C[C@@H]1CN([C@H](C)CO)C(=O)c2c(c3ccccc3n2C)-c2ccccc2CO[C@H]1CN(C)C(=O)c1cc(Cl)cc(Cl)c1	DUX4 txn inh -41
CC(C)CC#Cc1ccc([C@H]2[C@H]3CN(C(=O)Nc4ccc(F)cc4)CC(=O)N3[C@H]2CO)cc1	none
COCC(=O)N1[C@H](C#N)[C@@H](c2ccc(C#Cc3ccccc3F)cc2)[C@H]1CO	none
